{
  "source": "paper PMC7862700",
  "about": "“An all-to-all approach to the identification of sequence-specific readers for epigenetic DNA modifications on cytosine”",
  "assay_in_all_cases": "DAPPL (digital affinity profiling via proximity ligation, sequencing); 10 mM Tris-HCl pH 7.5, 50 mM NaCl, 1 mM DTT, 4% glycerol, room temperature, 30 min; GST-TFs on glutathione beads, 16-mer random dsDNA library, 0.1% formaldehyde crosslink after washing; high values mean tight binding",
  "key": {"[1]": {"molecular_target": "T1, FLI1 (Homo sapiens, UniProt Q01543 1-452)", "T1 sequence": "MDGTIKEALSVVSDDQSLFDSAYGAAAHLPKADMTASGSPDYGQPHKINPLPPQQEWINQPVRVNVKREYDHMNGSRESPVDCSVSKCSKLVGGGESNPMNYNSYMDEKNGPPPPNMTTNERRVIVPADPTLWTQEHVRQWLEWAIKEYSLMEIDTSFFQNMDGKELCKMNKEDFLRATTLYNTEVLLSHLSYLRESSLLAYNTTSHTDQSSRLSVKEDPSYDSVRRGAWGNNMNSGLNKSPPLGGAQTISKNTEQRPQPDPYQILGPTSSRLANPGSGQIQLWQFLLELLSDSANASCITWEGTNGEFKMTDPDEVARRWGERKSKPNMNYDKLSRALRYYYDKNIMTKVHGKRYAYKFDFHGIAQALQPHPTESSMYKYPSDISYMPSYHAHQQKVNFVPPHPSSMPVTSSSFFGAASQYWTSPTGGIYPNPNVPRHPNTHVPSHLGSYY", "settings": "protein: recombinant; tags: N-terminal GST; dsDNA, one strand shown", "outline": "(§1)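 Binding signal is defined as a hexamer's read frequency for one factor over its frequency for the tag-only sample. To obtain reads, GST-fused human transcription factors were expressed in yeast, captured on glutathione beads, barcoded with DNA and pooled with that sample. Pools met 200 nmole of a 16-mer random double-stranded DNA library in Tris/NaCl/DTT/glycerol buffer for 30 min at room temperature before washing, 0.1% formaldehyde crosslinking, proximity ligation (BsaI/T4 ligase, 1 h, 37 °C), PCR and Illumina NextSeq500 sequencing.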"}, "[2]": {"molecular_target": "T2, ELK1 (Homo sapiens, UniProt P19419 1-428)", "T2 sequence": "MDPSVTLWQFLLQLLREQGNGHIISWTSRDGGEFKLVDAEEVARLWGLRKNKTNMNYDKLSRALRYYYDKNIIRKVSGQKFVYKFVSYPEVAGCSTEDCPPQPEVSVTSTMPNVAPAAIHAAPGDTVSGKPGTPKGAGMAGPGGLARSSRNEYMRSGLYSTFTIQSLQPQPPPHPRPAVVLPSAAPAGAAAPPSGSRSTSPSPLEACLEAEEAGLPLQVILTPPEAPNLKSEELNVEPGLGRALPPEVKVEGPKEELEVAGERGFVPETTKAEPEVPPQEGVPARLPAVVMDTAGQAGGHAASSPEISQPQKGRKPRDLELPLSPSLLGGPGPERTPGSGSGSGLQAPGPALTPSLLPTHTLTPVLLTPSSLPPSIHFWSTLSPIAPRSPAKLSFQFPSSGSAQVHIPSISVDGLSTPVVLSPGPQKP", "settings": "protein: recombinant; tags: N-terminal GST; dsDNA, one strand shown", "outline": "as §1"}, "[3]": {"molecular_target": "T3, GABPA (Homo sapiens, UniProt Q06546 1-454)", "T3 sequence": "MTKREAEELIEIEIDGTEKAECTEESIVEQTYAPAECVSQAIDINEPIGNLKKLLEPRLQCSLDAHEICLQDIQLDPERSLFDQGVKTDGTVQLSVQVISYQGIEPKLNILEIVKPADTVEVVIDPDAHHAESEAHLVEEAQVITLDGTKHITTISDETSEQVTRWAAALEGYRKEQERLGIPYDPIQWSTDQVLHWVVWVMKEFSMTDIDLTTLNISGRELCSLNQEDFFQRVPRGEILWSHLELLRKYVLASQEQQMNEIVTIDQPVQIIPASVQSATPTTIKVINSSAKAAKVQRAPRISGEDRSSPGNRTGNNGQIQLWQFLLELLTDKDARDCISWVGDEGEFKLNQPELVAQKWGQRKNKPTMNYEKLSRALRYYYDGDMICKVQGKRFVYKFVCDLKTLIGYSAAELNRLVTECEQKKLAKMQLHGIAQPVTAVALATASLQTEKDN", "settings": "protein: recombinant; tags: N-terminal GST; dsDNA, one strand shown", "outline": "as §1"}, "[4]": {"molecular_target": "T4, ERG (Homo sapiens, UniProt P11308 1-479)", "T4 sequence": "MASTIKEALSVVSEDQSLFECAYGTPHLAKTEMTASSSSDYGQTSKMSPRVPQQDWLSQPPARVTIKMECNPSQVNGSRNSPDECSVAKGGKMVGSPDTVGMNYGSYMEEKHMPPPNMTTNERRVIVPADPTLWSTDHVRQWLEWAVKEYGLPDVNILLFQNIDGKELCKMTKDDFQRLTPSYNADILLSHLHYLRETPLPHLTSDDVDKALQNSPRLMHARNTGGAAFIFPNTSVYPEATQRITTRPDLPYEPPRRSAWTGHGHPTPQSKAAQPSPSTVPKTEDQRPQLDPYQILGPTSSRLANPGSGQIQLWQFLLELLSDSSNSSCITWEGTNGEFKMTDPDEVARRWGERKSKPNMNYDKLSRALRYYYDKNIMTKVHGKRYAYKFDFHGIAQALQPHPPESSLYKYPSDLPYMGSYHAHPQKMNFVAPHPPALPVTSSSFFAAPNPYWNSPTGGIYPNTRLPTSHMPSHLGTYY", "settings": "protein: recombinant; tags: N-terminal GST; dsDNA, one strand shown", "outline": "as §1"}, "[5]": {"molecular_target": "ELF1 (Homo sapiens, UniProt P32519 1-619)", "sequence (P32519 whole entry)": "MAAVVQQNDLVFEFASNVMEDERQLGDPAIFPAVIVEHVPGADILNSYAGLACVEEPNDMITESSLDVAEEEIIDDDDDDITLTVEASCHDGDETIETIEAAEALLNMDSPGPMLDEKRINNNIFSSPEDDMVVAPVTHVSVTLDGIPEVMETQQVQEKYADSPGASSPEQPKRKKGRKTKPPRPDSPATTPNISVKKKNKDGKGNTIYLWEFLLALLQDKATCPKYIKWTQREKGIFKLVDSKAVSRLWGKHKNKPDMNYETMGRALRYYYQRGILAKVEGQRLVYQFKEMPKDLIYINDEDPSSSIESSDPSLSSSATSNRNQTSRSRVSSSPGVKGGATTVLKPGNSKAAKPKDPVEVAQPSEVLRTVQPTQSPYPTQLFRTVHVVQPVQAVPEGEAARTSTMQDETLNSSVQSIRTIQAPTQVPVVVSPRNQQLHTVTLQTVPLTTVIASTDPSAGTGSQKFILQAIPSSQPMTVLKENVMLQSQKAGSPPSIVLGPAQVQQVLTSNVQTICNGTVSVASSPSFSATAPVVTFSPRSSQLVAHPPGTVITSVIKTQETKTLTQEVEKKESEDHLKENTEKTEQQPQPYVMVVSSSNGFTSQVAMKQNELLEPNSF", "settings": "protein: recombinant; tags: N-terminal GST; dsDNA, one strand shown", "outline": "as §1"}, "[6]": {"molecular_target": "T5, EHF (Homo sapiens, UniProt Q9NZC4 1-300)", "T5 sequence": "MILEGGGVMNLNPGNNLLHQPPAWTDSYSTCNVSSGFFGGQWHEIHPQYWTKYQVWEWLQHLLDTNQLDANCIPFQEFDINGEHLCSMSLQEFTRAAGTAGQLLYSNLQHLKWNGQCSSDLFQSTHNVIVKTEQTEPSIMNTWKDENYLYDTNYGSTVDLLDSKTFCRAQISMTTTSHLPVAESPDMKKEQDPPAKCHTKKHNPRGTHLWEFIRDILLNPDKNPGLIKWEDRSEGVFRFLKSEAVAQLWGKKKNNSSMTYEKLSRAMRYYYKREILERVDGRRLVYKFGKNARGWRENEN", "settings": "protein: recombinant; tags: N-terminal GST; dsDNA, one strand shown", "outline": "as §1"}, "[7]": {"molecular_target": "SPI1 (Homo sapiens, UniProt P17947 1-270)", "settings": "protein: recombinant; tags: N-terminal GST; dsDNA, one strand shown", "outline": "as §1"}, "[8]": {"molecular_target": "SPIB (Homo sapiens, UniProt Q01892 1-262)", "sequence (Q01892 whole entry)": "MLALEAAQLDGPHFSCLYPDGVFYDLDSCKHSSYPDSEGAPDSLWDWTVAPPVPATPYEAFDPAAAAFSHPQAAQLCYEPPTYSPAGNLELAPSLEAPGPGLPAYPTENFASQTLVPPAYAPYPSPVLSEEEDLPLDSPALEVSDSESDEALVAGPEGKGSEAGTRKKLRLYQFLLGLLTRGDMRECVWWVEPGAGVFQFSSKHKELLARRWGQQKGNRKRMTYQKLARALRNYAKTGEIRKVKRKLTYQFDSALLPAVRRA", "settings": "protein: recombinant; tags: N-terminal GST; dsDNA, one strand shown", "outline": "as §1"}, "[9]": {"molecular_target": "ETV5 (Homo sapiens, UniProt P41161 1-510)", "sequence (P41161 whole entry)": "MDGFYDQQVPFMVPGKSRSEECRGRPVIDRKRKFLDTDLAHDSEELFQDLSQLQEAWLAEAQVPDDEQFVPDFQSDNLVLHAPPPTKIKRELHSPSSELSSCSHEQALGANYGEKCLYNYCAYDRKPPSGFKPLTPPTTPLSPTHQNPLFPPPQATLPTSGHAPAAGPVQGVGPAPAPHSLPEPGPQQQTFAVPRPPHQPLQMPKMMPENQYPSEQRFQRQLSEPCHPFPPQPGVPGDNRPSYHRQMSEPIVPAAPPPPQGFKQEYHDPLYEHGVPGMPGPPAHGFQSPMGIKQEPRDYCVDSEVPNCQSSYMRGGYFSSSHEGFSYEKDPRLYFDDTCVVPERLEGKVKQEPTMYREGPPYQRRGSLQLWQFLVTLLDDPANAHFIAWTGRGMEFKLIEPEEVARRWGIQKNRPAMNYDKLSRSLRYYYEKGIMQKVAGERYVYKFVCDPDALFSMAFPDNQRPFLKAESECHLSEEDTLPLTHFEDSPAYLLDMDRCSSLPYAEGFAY", "settings": "protein: recombinant; tags: N-terminal GST; dsDNA, one strand shown", "outline": "as §1"}, "[10]": {"molecular_target": "HSF1 (Homo sapiens, UniProt Q00613 1-529)", "sequence (Q00613 whole entry)": "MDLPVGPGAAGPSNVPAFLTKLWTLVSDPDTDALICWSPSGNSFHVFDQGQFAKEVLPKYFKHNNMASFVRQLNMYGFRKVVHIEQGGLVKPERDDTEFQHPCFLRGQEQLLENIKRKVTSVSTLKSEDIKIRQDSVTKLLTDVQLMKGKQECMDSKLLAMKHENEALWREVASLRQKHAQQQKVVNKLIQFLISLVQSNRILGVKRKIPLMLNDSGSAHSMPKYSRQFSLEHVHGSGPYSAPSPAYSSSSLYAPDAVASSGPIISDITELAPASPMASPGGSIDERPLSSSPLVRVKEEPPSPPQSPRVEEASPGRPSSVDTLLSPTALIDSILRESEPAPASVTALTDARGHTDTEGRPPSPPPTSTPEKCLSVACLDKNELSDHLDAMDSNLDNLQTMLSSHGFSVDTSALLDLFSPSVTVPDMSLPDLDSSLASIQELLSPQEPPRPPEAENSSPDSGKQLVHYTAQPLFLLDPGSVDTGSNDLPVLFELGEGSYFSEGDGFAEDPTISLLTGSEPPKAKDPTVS", "settings": "protein: recombinant; tags: N-terminal GST; chain copies: 3; dsDNA, one strand shown", "outline": "as §1"}, "[11]": {"molecular_target": "T6, SPIC (Homo sapiens, UniProt Q8N5J4 1-248)", "T6 sequence": "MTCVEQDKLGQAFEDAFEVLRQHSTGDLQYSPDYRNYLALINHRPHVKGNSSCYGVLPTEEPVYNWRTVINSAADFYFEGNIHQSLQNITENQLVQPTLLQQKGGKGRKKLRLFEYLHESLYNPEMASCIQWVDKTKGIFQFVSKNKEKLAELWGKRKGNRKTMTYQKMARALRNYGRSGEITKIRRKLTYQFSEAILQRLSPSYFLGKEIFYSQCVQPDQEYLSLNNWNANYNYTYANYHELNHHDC", "settings": "protein: recombinant; tags: N-terminal GST; dsDNA, one strand shown", "outline": "as §1"}, "[12]": {"molecular_target": "ELF4 (Homo sapiens, UniProt Q99607 1-663)", "sequence (Q99607 whole entry)": "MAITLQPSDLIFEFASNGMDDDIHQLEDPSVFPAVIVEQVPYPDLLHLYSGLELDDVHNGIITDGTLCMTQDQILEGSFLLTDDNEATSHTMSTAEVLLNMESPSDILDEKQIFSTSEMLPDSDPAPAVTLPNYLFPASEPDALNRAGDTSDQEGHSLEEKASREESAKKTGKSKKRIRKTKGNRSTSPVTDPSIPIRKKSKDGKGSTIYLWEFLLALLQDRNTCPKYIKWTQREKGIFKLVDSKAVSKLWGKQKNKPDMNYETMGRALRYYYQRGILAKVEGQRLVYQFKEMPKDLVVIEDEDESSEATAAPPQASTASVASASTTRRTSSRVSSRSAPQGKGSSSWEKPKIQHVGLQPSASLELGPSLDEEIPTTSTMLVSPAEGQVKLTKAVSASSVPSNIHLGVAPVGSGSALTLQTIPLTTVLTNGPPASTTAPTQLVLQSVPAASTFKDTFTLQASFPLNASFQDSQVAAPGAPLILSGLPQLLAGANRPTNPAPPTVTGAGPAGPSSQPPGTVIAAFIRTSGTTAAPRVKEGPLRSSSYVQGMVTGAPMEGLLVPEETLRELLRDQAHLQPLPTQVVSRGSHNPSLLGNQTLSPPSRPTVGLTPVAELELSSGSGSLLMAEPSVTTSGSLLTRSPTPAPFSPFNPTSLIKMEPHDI", "settings": "protein: recombinant; tags: N-terminal GST; dsDNA, one strand shown", "outline": "as §1"}, "[13]": {"molecular_target": "T7, ELK4 (Homo sapiens, UniProt P28324-2 1-405)", "T7 sequence": "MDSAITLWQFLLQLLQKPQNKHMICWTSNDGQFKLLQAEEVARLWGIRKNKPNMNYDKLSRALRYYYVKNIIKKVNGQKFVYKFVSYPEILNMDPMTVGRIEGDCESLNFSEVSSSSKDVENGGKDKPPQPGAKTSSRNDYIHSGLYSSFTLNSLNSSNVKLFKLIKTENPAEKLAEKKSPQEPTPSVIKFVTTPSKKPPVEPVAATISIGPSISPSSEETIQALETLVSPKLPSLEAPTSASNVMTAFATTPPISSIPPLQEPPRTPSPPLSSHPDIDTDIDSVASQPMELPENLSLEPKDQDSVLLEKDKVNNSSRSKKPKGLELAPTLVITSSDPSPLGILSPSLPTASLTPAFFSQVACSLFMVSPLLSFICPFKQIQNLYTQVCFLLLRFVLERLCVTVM", "settings": "protein: recombinant; tags: N-terminal GST; dsDNA, one strand shown", "outline": "as §1"}, "[14]": {"molecular_target": "T8, ETV2 (Homo sapiens, UniProt O00321 1-342)", "T8 sequence": "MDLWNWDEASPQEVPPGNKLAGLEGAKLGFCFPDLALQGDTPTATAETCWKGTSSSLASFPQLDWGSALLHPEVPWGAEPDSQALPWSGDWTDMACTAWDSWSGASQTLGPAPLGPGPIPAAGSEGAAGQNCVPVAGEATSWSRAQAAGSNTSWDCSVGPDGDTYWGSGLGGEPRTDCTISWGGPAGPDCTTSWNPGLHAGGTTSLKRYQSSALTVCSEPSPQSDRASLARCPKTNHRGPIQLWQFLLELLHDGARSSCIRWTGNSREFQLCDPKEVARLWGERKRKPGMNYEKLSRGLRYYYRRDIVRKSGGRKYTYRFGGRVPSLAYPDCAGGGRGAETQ", "settings": "protein: recombinant; tags: N-terminal GST; dsDNA, one strand shown", "outline": "as §1"}, "[15]": {"molecular_target": "CRX (Homo sapiens, UniProt O43186 1-299)", "sequence (O43186 whole entry)": "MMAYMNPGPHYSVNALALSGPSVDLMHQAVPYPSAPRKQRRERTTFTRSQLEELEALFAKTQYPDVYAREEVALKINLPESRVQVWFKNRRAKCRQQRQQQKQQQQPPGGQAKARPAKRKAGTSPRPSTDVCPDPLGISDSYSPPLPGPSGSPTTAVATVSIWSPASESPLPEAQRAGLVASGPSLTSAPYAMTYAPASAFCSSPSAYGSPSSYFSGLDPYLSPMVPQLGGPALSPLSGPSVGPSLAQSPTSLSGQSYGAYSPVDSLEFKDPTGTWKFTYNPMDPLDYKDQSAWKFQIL", "settings": "protein: recombinant; tags: N-terminal GST; dsDNA, one strand shown", "outline": "as §1"}, "[16]": {"molecular_target": "ETV1 (Homo sapiens, UniProt P50549 1-477)", "sequence (P50549 whole entry)": "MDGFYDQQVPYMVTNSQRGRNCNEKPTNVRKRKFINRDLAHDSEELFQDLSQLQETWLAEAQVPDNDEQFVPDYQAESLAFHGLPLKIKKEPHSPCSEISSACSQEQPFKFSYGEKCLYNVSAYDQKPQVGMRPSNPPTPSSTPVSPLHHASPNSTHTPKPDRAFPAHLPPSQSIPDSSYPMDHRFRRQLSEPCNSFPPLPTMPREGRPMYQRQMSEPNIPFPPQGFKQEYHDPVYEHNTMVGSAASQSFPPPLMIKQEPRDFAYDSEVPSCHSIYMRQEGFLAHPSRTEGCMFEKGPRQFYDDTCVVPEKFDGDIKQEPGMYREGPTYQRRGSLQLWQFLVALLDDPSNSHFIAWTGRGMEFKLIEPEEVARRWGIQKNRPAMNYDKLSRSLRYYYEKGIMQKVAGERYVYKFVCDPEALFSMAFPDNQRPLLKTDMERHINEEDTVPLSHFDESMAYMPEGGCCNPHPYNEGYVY", "settings": "protein: recombinant; tags: N-terminal GST; dsDNA, one strand shown", "outline": "as §1"}},
  "data": [
    {"sequence": "TTAGCG", "values": [
      {"measurement": "binding signal", "setting": "[1]", "value": "1.05 fold enrichment (6-mer frequency, TF over GST control)"},
      {"measurement": "binding signal", "setting": "[2]", "value": "1.04 fold enrichment (6-mer frequency, TF over GST control)"},
      {"measurement": "binding signal", "setting": "[3]", "value": "1.03 fold enrichment (6-mer frequency, TF over GST control)"},
      {"measurement": "binding signal", "setting": "[4]", "value": "1.05 fold enrichment (6-mer frequency, TF over GST control)"},
      {"measurement": "binding signal", "setting": "[5]", "value": "1.09 fold enrichment (6-mer frequency, TF over GST control)"},
      {"measurement": "binding signal", "setting": "[6]", "value": "1.06 fold enrichment (6-mer frequency, TF over GST control)"},
      {"measurement": "binding signal", "setting": "[7]", "value": "1 fold enrichment (6-mer frequency, TF over GST control)"},
      {"measurement": "binding signal", "setting": "[8]", "value": "1.13 fold enrichment (6-mer frequency, TF over GST control)"},
      {"measurement": "binding signal", "setting": "[9]", "value": "1 fold enrichment (6-mer frequency, TF over GST control)"},
      {"measurement": "binding signal", "setting": "[10]", "value": "1.49 fold enrichment (6-mer frequency, TF over GST control)"},
      {"measurement": "binding signal", "setting": "[11]", "value": "1.03 fold enrichment (6-mer frequency, TF over GST control)"},
      {"measurement": "binding signal", "setting": "[12]", "value": "1.14 fold enrichment (6-mer frequency, TF over GST control)"},
      {"measurement": "binding signal", "setting": "[13]", "value": "1.05 fold enrichment (6-mer frequency, TF over GST control)"},
      {"measurement": "binding signal", "setting": "[14]", "value": "1.14 fold enrichment (6-mer frequency, TF over GST control)"},
      {"measurement": "binding signal", "setting": "[15]", "value": "2.24 fold enrichment (6-mer frequency, TF over GST control)"},
      {"measurement": "binding signal", "setting": "[16]", "value": "1.07 fold enrichment (6-mer frequency, TF over GST control)"}
    ]}
  ]
}
